# From the supplement of paper PMC10037445
# “And” between values parts separate entries of the source, which are not always exact repeats. Equal entries are not always repeated. The full ranking holds about 2,900 compounds; the median of “NF-kB SEAP reporter activity, fold change vs agonist alone” is about 0.99, and the highest 2% start at about 2.6. This excerpt belongs to a sample that is enriched for the highest values.
# Legend:
# RAW-Dual [1] = assay: NF-kB SEAP reporter activity, fold change vs agonist alone; higher = enhanced NF-kB activity; details: library stock concentration (final ~1000-fold dilution): 10 mM
# Method in brief: (§1)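 Library stock was pin-tooled at 50 nL into 384-well plates of RAW-Dual macrophages (50,000 cells/well, DMEM), followed 1 h later by a PRR agonist, and the cells were kept at 37 °C, 5% CO2. Supernatant collected after 20 hours was read for IRF by QuantiLuc luminescence and for NF-κB by QuantiBlue absorbance at 620 nm. Reporter activity is fold change over agonist-alone wells, and a well counted as cytotoxic when its IncuCyte confluency was below 70% of agonist controls in both mask sets.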
# RAW-Dual [2] = assay: NF-kB SEAP reporter activity, fold change vs agonist alone; cytotoxicity flag (confluency mask): not cytotoxic; higher = enhanced NF-kB activity
# Method in brief: as §1
# RAW-Dual [3] = assay: NF-kB SEAP reporter activity, fold change vs agonist alone; cytotoxicity flag (confluency mask): cytotoxic (confluency <70% of control); higher = enhanced NF-kB activity
# Method in brief: as §1
# [4] = cytotoxicity flag (confluency mask): not cytotoxic, agonist: Imiquimod (TLR7) […]
# [5] = cytotoxicity flag (confluency mask): not cytotoxic, agonist: MPLA (TLR4) […]
# [6] = agonist: ODN 1826 (TLR9) 0.5 ug/mL
# [7] = agonist: Pam2CSK4 (TLR2/6) 0.1 ug/mL
# [8] = agonist: Pam3CSK4 (TLR2/1) 0.1 ug/mL
# [9] = cytotoxicity flag (confluency mask): cytotoxic (confluency <70% of control), agonist: Imiquimod (TLR7) […]
# [10] = cytotoxicity flag (confluency mask): cytotoxic (confluency <70% of control), agonist: MPLA (TLR4) […]
compound,measurement,setting,value
CCC(CC)(NC(=O)C(C)C)C(=O)NC(CCCNC(=N)N)C(=O)NC1(C(=O)NC(c2ccc(F)cc2)c2ccc(F)cc2)CCCC1 (stereo not given),NF-kB SEAP reporter activity,RAW-Dual [1]; [4],1.08
same,NF-kB SEAP reporter activity,RAW-Dual [1]; [5],0.867
CCC(CC)(NC(=O)C(C)C)C(=O)NC(CCCNC(=N)N)C(=O)NC1(C(=O)NC(c2ccc(F)cc2)c2ccc(F)cc2)CCCC1 (stereo not given) (library stock concentration (final ~1000-fold dilution): 10 mM),NF-kB SEAP reporter activity,RAW-Dual [2]; agonist: LPS (TLR4) 0.1 ug/mL,0.847
same,NF-kB SEAP reporter activity,RAW-Dual [2]; [6],0.788
same,NF-kB SEAP reporter activity,RAW-Dual [2]; [7],0.957
same,NF-kB SEAP reporter activity,RAW-Dual [2]; [8],0.971
CC/C(C)=C/CC[C@](C)(O)C1CC[C@]2(C)C3C[C@@H](O[C@@H]4O[C@H](CO)[C@@H](O)[C@H](O)[C@H]4O[C@@H]4O[C@@H](C)[C@H](O)[C@@H](O)[C@H]4O)C4C(C)(C)C(O)CC[C@]4(C)C3C[C@H](O)C12 (stereo not given in full),NF-kB SEAP reporter activity,RAW-Dual [1]; [4],0.952
same,NF-kB SEAP reporter activity,RAW-Dual [1]; [5],0.934
CC/C(C)=C/CC[C@](C)(O)C1CC[C@]2(C)C3C[C@@H](O[C@@H]4O[C@H](CO)[C@@H](O)[C@H](O)[C@H]4O[C@@H]4O[C@@H](C)[C@H](O)[C@@H](O)[C@H]4O)C4C(C)(C)C(O)CC[C@]4(C)C3C[C@H](O)C12 (stereo not given in full) (library stock concentration (final ~1000-fold dilution): 10 mM),NF-kB SEAP reporter activity,RAW-Dual [2]; agonist: LPS (TLR4) 0.1 ug/mL,1.2
same,NF-kB SEAP reporter activity,RAW-Dual [2]; [6],0.992
same,NF-kB SEAP reporter activity,RAW-Dual [2]; [7],0.952
same,NF-kB SEAP reporter activity,RAW-Dual [2]; [8],1.14
Cc1ccccc1C(=O)N1CCc2cc(-c3nc(NC(=O)Cc4ccc5c(c4)OCO5)sc3C)ccc21 (library stock concentration (final ~1000-fold dilution): 10 mM),NF-kB SEAP reporter activity,RAW-Dual [2]; agonist: LPS (TLR4) 0.1 ug/mL,1.34 and 1.45
same,NF-kB SEAP reporter activity,RAW-Dual [2]; [6],0.971 and 0.758
same,NF-kB SEAP reporter activity,RAW-Dual [2]; [7],0.716 and 0.692
same,NF-kB SEAP reporter activity,RAW-Dual [2]; [8],0.695 and 0.61
CCNC(=O)c1cc2c(-c3cc(C(C)(C)O)ccc3Oc3c(C)cc(F)cc3C)cn(C)c(=O)c2[nH]1,NF-kB SEAP reporter activity,RAW-Dual [1]; [9],1.4
same,NF-kB SEAP reporter activity,RAW-Dual [1]; [10],1.84
CCS(=O)(=O)Nc1ccc(Oc2ccc(F)cc2F)c(-c2cn(C)c(=O)c3[nH]ccc23)c1 (library stock concentration (final ~1000-fold dilution): 10 mM),NF-kB SEAP reporter activity,RAW-Dual [3]; agonist: LPS (TLR4) 0.1 ug/mL,3.19
same,NF-kB SEAP reporter activity,RAW-Dual [3]; [6],2.18
same,NF-kB SEAP reporter activity,RAW-Dual [3]; [7],0.424
same,NF-kB SEAP reporter activity,RAW-Dual [3]; [8],1.13
CCNC(=O)c1cc2c(-c3cc(C(C)(C)O)ccc3Oc3c(C)cc(F)cc3C)cn(C)c(=O)c2[nH]1 (library stock concentration (final ~1000-fold dilution): 10 mM),NF-kB SEAP reporter activity,RAW-Dual [3]; agonist: LPS (TLR4) 0.1 ug/mL,0.903
same,NF-kB SEAP reporter activity,RAW-Dual [3]; [6],1.34
same,NF-kB SEAP reporter activity,RAW-Dual [3]; [7],0.318
same,NF-kB SEAP reporter activity,RAW-Dual [3]; [8],0.842
CN1C(=O)C(C)(C)Oc2c(-c3cn(C)c(=O)c4[nH]ccc34)cc(S(C)(=O)=O)cc21 (library stock concentration (final ~1000-fold dilution): 10 mM),NF-kB SEAP reporter activity,RAW-Dual [3]; agonist: LPS (TLR4) 0.1 ug/mL,2.16
same,NF-kB SEAP reporter activity,RAW-Dual [3]; [6],1.73
same,NF-kB SEAP reporter activity,RAW-Dual [3]; [7],0.658
same,NF-kB SEAP reporter activity,RAW-Dual [3]; [8],1.99
CCS(=O)(=O)Nc1ccc(Oc2ccc(F)cc2F)c(-c2cn(C)c(=O)c3[nH]ccc23)c1,NF-kB SEAP reporter activity,RAW-Dual [1]; [9],1.54
same,NF-kB SEAP reporter activity,RAW-Dual [1]; [10],2.13
CN1C(=O)C(C)(C)Oc2c(-c3cn(C)c(=O)c4[nH]ccc34)cc(S(C)(=O)=O)cc21,NF-kB SEAP reporter activity,RAW-Dual [1]; [9],1.56
same,NF-kB SEAP reporter activity,RAW-Dual [1]; [10],2.34
CC1OC(OC2C(CO)OC(OCC3OC(OC(=O)[C@]45CC[C@@H](C)[C@H](C)[C@H]4C4=CCC6[C@@]7(C)C[C@@H](O)[C@@H](O)[C@@](C)(CO)C7CC[C@@]6(C)[C@]4(C)CC5)C(O)C(O)C3O)C(O)C2O)C(O)C(O)C1O (stereo not given in full) (library stock concentration (final ~1000-fold dilution): 10 mM),NF-kB SEAP reporter activity,RAW-Dual [2]; agonist: LPS (TLR4) 0.1 ug/mL,1.08
same,NF-kB SEAP reporter activity,RAW-Dual [2]; [6],0.915
same,NF-kB SEAP reporter activity,RAW-Dual [2]; [7],1.06
same,NF-kB SEAP reporter activity,RAW-Dual [2]; [8],1.1
CC1OC(OC2C(CO)OC(OCC3OC(OC(=O)[C@]45CC[C@@H](C)[C@H](C)[C@H]4C4=CCC6[C@@]7(C)C[C@@H](O)[C@@H](O)[C@@](C)(CO)C7CC[C@@]6(C)[C@]4(C)CC5)C(O)C(O)C3O)C(O)C2O)C(O)C(O)C1O (stereo not given in full),NF-kB SEAP reporter activity,RAW-Dual [1]; [4],0.975
same,NF-kB SEAP reporter activity,RAW-Dual [1]; [5],1.12
Cc1c(CN2CCC(Nc3ncnc4sc(CC(F)(F)F)cc34)CC2)ccc2[nH]c(C#N)cc12 (library stock concentration (final ~1000-fold dilution): 10 mM),NF-kB SEAP reporter activity,RAW-Dual [2]; agonist: LPS (TLR4) 0.1 ug/mL,1.32
same,NF-kB SEAP reporter activity,RAW-Dual [2]; [6],0.176
same,NF-kB SEAP reporter activity,RAW-Dual [2]; [7],0.631
same,NF-kB SEAP reporter activity,RAW-Dual [2]; [8],0.575
Cc1c(CN2CCC(Nc3ncnc4sc(CC(F)(F)F)cc34)CC2)ccc2[nH]c(C#N)cc12,NF-kB SEAP reporter activity,RAW-Dual [1]; [4],0.878
same,NF-kB SEAP reporter activity,RAW-Dual [1]; [5],0.915
O=C(NC1=CC(=O)[C@H]2O[C@H]2[C@H]1O)c1ccccc1O (library stock concentration (final ~1000-fold dilution): 10 mM),NF-kB SEAP reporter activity,RAW-Dual [2]; agonist: LPS (TLR4) 0.1 ug/mL,0.727
same,NF-kB SEAP reporter activity,RAW-Dual [2]; [6],0.951
same,NF-kB SEAP reporter activity,RAW-Dual [2]; [7],0.806
same,NF-kB SEAP reporter activity,RAW-Dual [2]; [8],0.551
O=C(NC1=CC(=O)[C@H]2O[C@H]2[C@H]1O)c1ccccc1O,NF-kB SEAP reporter activity,RAW-Dual [1]; [4],1
same,NF-kB SEAP reporter activity,RAW-Dual [1]; [5],1.08
COc1cc(OC)c(C=CS(=O)(=O)Cc2ccc(OC)c(NCC(=O)O)c2)c(OC)c1,NF-kB SEAP reporter activity,RAW-Dual [1]; [4],2.64
same,NF-kB SEAP reporter activity,RAW-Dual [1]; [5],2.27
COc1ccc(CNC(=O)CCl)cc1OC,NF-kB SEAP reporter activity,RAW-Dual [1]; [4],1.02
same,NF-kB SEAP reporter activity,RAW-Dual [1]; [5],0.962
COc1ccc(CNC(=O)CCl)cc1OC (library stock concentration (final ~1000-fold dilution): 10 mM),NF-kB SEAP reporter activity,RAW-Dual [2]; agonist: LPS (TLR4) 0.1 ug/mL,0.67
same,NF-kB SEAP reporter activity,RAW-Dual [2]; [6],0.674
same,NF-kB SEAP reporter activity,RAW-Dual [2]; [7],0.728
same,NF-kB SEAP reporter activity,RAW-Dual [2]; [8],0.679
COc1cc(OC)c(C=CS(=O)(=O)Cc2ccc(OC)c(NCC(=O)O)c2)c(OC)c1 (library stock concentration (final ~1000-fold dilution): 10 mM),NF-kB SEAP reporter activity,RAW-Dual [2]; agonist: LPS (TLR4) 0.1 ug/mL,4.24
same,NF-kB SEAP reporter activity,RAW-Dual [2]; [6],3.24
same,NF-kB SEAP reporter activity,RAW-Dual [2]; [7],2.21
same,NF-kB SEAP reporter activity,RAW-Dual [2]; [8],2.56
CC(=O)C1CCC2C3CCC4=CC(=O)CCC4(C)C3CCC12C (stereo not given) (library stock concentration (final ~1000-fold dilution): 10 mM),NF-kB SEAP reporter activity,RAW-Dual [2]; agonist: LPS (TLR4) 0.1 ug/mL,0.981
same,NF-kB SEAP reporter activity,RAW-Dual [2]; [6],1.06
same,NF-kB SEAP reporter activity,RAW-Dual [2]; [7],1.38
same,NF-kB SEAP reporter activity,RAW-Dual [2]; [8],1.51
CC(=O)C1CCC2C3CCC4=CC(=O)CCC4(C)C3CCC12C (stereo not given),NF-kB SEAP reporter activity,RAW-Dual [1]; [4],0.441
same,NF-kB SEAP reporter activity,RAW-Dual [1]; [5],1.06
